Inconclusive results are not listed. Values without a mark were called inactive. Activity calls are given as the source filed them. Calls follow the shape of the dose curve; as a rule, active = well fitted cell-killing curve with a large enough effect; inconclusive = small, poorly fitted or top-dose-only effect, or effect the other way; inactive = flat fitted curve, though single readings scatter.
Assay: qHTS of pediatric cancer cell lines to identify multiple opportunities for drug repurposing: Confirmatory screen for Rh18 cells (AID 1347125); also: nearly all actives have a fitted effect of over 55% in size
Details: Rh18 rhabdomyosarcoma cells, viability; series mostly up to 45.9 µM; activity change, negative = cytotoxic: at the top concentration
Description: Drug repurposing or repositioning has been offered as a strategy for drug development in oncology programs. This approach has special potential for childhood cancers and other rare or orphan diseases, where the expected return on new drug development has been a disincentive to pharmaceuticals.
In this project we exploit the poly-pharmacology of drugs to discover new indications via phenotypic screening of a panel of 19 well-characterized cell lines derived from solid tumors seen in children and adolescents. The goal is to identify approved drugs with previously unrecognized anticancer properties that has the potential to reveal new mechanisms and biological processes involved in carcinogenesis or drug resistance. We employed a titration-based paradigm (quantitative high-throughput screening or qHTS), where all compounds were tested at multiple concentrations for their effect on cell viability. Concentration-response curves (CRCs) were derived directly from the primary screen, and both potency and efficacy values were used to identify compounds with robust bioactivity profiles. We screened the NIH Chemical Genomics Center (NCGC) Pharmaceutical Collection (NPC) and Mechanism Interrogation Plate (MIPE) small molecule collections of approved and investigational compounds against these cell lines; and measured metabolically active cells after 48 hours of compound treatment as a proxy for cell viability.
Assay Submitter: Nathalia J. Martinez, National Center for Advancing Translational Sciences, National Institutes of Health, Rockville, MD, USA; email: natalia.martinez@nih.gov
[1] Shen, M et al. Quantitative high-throughput phenotypic screening of pediatric cancer cell lines identifies multiple opportunities for drug repurposing. Oncotarget 2017 Dec 19;9(4):4758-4772. PMID 29435139.
The cells were obtained from University of North Carolina (UNC), Pediatric Preclinical Testing Program (PPT), and Coriell Institute (CI).
qHTS cell viability assay:
Cells were assayed in growth media at a density of 500-1,000 cells/well. Five microliters of cells were dispensed into 1,536-well, white, solid-bottom, TC-treated plates (Greiner Bio One) using a multidrop dispenser and incubated at 37 degrees C, 5% CO2, under a humidified atmosphere for 5 hours. Twenty-three nanoliters of compounds and controls (neutral control DMSO or positive control bortezomib at final concentration of 2.3 µM) were subsequently transferred by Kalypsys pintool. For primary screens, the MIPE collection was tested at 11-point dilutions (final concentrations range from 0.78 nM to 46 µM) and the NPC collection at 8-point dilutions (final concentrations range from 0.59 nM to 46 µM). Compounds tested in follow-up screens were assayed at 11-point dilutions. Cells were incubated for 48 hours, followed by addition of 3 µL of CellTiter-Glo (Promega). After a 15 min incubation at room temperature, samples were analyzed for luminescence intensity using a ViewLux High-throughput CCD imager equipped with clear filters.
% is scaled to controls: 0 for no effect and ±100 for the full control effect; potency is read from the fitted curve at half-maximal effect.

Q: For `C[C@@]12OC(=O)[C@]1([C@@H](O)[C@@H]1C=CCCC1)NC(=O)[C@H]2CCCl`, which Potency is on record?
A: 1170 nM (active)

Q: With `C[C@]12Cc3cn[nH]c3C[C@@H]1CC[C@@H]1[C@H]2CC[C@@]2(C)[C@H]1CC[C@]2(C)O` as the compound, how does the “activity change, negative = cytotoxic” value read?
A: -24.7%

Q: With `CC[C@@H]1[C@@H](C)O[C@@](O)([C@@H](C)[C@H](O)[C@H](C)[C@H]2OC(=O)C=CC=C[C@@H](C)[C@@H]([C@@H](C)[C@@H](O)[C@H](C)[C@@]3(O)C[C@H](O[C@H]4C[C@H](O)[C@H](O)[C@H](C)O4)[C@H](CC)[C@@H](C)O3)OC(=O)C=CC=C[C@@H]2C)C[C@H]1O[C@H]1C[C@H](O)[C@H](O)[C@H](C)O1` as the compound, how does the “activity change, negative = cytotoxic” value read?
A: -4.12%

Q: Which “activity change, negative = cytotoxic” value does the source give for `CC=C(C)C(=O)N[C@@H](c1ccccc1)[C@@H](O)C(=O)O[C@H]1C[C@@]2(O)[C@@H](OC(=O)c3ccccc3)[C@@H]3[C@]4(OC(C)=O)CO[C@@H]4C[C@H](O)[C@@]3(C)C(=O)[C@H](OC(C)=O)C(=C1C)C2(C)C` here?
A: -23%

Q: Which “activity change, negative = cytotoxic” value does the source give for `CC[C@H]1C=CC=CC[C@@H](C)[C@H](O)[C@@](C)(O)C(=O)[C@@H](C)[C@H](O)[C@@H](C)C(=O)[C@@H](C)[C@H](O)[C@@H](C)C=CC(=O)O[C@@H]2[C@@H](C)[C@H](CC1)O[C@]1(CC[C@H](C)[C@H](C[C@@H](C)O)O1)[C@H]2C` here?
A: -16.2%

Q: Which Potency does the source give for `CC(=O)[O][Hg][c]1ccccc1` here?
A: 4650 nM (active)

Q: For `CC(C)N[C@@H]1CCn2c(=O)[nH]c3cccc(c32)[C@@H]1O`, which “activity change, negative = cytotoxic” value is on record?
A: 4.7%

Q: With `Cc1ccccc1-n1c(Cn2cnc3c(N)ncnc32)nc2cccc(C)c2c1=O` as the compound, how does the “activity change, negative = cytotoxic” value read?
A: -17.6%

Q: With `O=C(N[C@H]1CN2CCC1CC2)c1ccc(Cl)cc1` as the compound, how does the “activity change, negative = cytotoxic” value read?
A: 3.87%

Q: Which “activity change, negative = cytotoxic” value does the source give for `COc1cc([C@@H]2c3cc4c(cc3[C@@H](O)C3COC(=O)C32)OCO4)cc(OC)c1O` (stereo partly specified) here?
A: -4.08%

Q: Which “activity change, negative = cytotoxic” value does the source give for `O=[N+]([O-])c1c(Cl)c(Cl)cc(Cl)c1Cl` here?
A: -12% [at 95.5 µM]

Q: With `O=c1[nH]c2ccc(Cl)cc2c(N[C@@H]2CN3CCC2CC3)c1-c1nc2ccccc2[nH]1` as the compound, how does the Potency read?
A: 26100 nM (active)

Q: With `Cc1[nH]nc2ccc(-c3cncc(OC[C@@H](N)Cc4c[nH]c5ccccc45)c3)cc12` as the compound, how does the Potency read?
A: 4650 nM (active)

Q: For `CC1=C(O)C(=O)C=C2C1=CC=C1[C@@]2(C)CC[C@@]2(C)[C@@H]3C[C@](C)(C(=O)O)CC[C@]3(C)CC[C@]12C`, which Potency is on record?
A: 2330 nM (active)

Q: With `O=C1C(I)=CC(=C(c2cc(I)c(O)c(I)c2)c2ccccc2C(=O)O)C=C1I` as the compound, how does the “activity change, negative = cytotoxic” value read?
A: -3.05%

Q: For `O=C(O)COc1nc(Cl)c(Cl)cc1Cl`, which “activity change, negative = cytotoxic” value is on record?
A: 1.7% [at 95.5 µM]

Q: With `C[C@H]1CCCC=CC2C[C@H](O)C[C@@H]2[C@H](O)C=CC(=O)O1` (stereo partly specified) as the compound, how does the Potency read?
A: 104 nM (active)

Q: With `CC[C@@]1(O)C(=O)OCc2c1cc1n(c2=O)Cc2cc3ccccc3nc2-1` as the compound, how does the Potency read?
A: 827 nM (active)

Q: For `C[C@@H]1CC[C@@]2(OC1)O[C@H]1C[C@H]3[C@@H]4CC=C5C[C@@H](O[C@@H]6O[C@H](CO)[C@@H](O[C@@H]7O[C@@H](C)[C@H](O)[C@@H](O)[C@@H]7O)[C@H](O)[C@@H]6O[C@@H]6O[C@@H](C)[C@H](O)[C@@H](O)[C@@H]6O)CC[C@]5(C)[C@@H]4CC[C@]3(C)[C@@H]1[C@H]2C`, which Potency is on record?
A: 10400 nM (active)

Q: With `CC(C)(C)C(O)C(Oc1ccc(Cl)cc1)n1cncn1` (stereo unspecified) as the compound, how does the “activity change, negative = cytotoxic” value read?
A: -5.11% [at 95.5 µM]

Q: Which Potency does the source give for `CC(C)(O)C=CC(=O)[C@](C)(O)[C@H]1[C@H](O)C[C@]2(C)[C@@H]3CC=C4[C@@H](C=C(O)C(=O)C4(C)C)[C@]3(C)C(=O)C[C@@]12C` here?
A: 147 nM (active)

Q: Which “activity change, negative = cytotoxic” value does the source give for `CS(=O)(=O)c1ccc(C(=O)C2C(=O)CCCC2=O)c([N+](=O)[O-])c1` here?
A: 17.6% [at 95.5 µM]

Q: For `CC=C(C)C(=O)O[C@H]1C(C)=C2[C@@H]3OC(=O)[C@@](C)(O)[C@@]3(O)[C@@H](OC(=O)CCC)C[C@](C)(OC(C)=O)[C@@H]2[C@@H]1OC(=O)CCCCCCC`, which “activity change, negative = cytotoxic” value is on record?
A: 16.1%

Q: For `CCC(=O)OC1CCC2C3CCC4=CC(=O)CC[C@@]4(C)C3CC[C@]12C` (stereo partly specified), which “activity change, negative = cytotoxic” value is on record?
A: -5.37%

Q: For `O=C(O)CCCOc1ccc(Cl)cc1Cl`, which “activity change, negative = cytotoxic” value is on record?
A: -17.2% [at 95.5 µM]

Q: Which Potency does the source give for `CC(C)[C@]12O[C@@H]1[C@@H]1O[C@]13[C@]1(O[C@H]1C[C@@H]1C4=C(CC[C@@]13C)C(=O)OC4)[C@H]2O` here?
A: 82.7 nM (active)

From PubChem BioAssay (NCATS)
